According to PubChem BioAssay (NCATS):
Values joined by “and” are separate entries in the source; they are usually repeats but may differ in a detail not shown here. Equal entries are not always repeated. Inconclusive results are not listed. Active and inactive are the calls of the source. Unless noted, calls follow the shape of the dose curve; as a rule, active = well fitted curve in the direction sought with a large enough effect; inconclusive = small, poorly fitted or top-dose-only effect, or another doubt; inactive = no such curve, though single readings can be large; an effect the other way counts as inactive or inconclusive.

Key:
[1] = target: Cytochrome P450 1A2 (Homo sapiens) (UniProt P05177); test: p450-cyp1a2 (AID 410; calls by dose curve; also: potency is read from the fitted curve at half-maximal effect)
Summary of the method: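 Inhibition was calculated relative to 57 uM furafylline (full inhibition). The reaction used human CYP1A2 at 20nM with Luciferin-ME at its Km, 100uM, driven by an NADPH-regenerating system for 60 min at room temperature.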

[2] = target: Glucocorticoid receptor (Homo sapiens) (UniProt P04150); test: GR-GFP Redistribution (AID 450;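 active = compounds whose dose series gives a full or clear partial fitted curve of increased nuclear translocation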; also: potency is read from the fitted curve at half-maximal effect); conditions: U2OS GR-GFP nuclear translocation, laser cytometry, 2 h
[3] = target: Glucocorticoid receptor (Homo sapiens) (UniProt P04150); test: GR-EFC Redistribution (AID 451; calls by dose curve; also: potency is read from the fitted curve at half-maximal effect); conditions: CHO-K1 GR-EFC translocation, beta-gal luminescence, 2 h
Summary of the method: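 Translocation of GR-ED fusion to nuclear EA restores b-gal, read by luminescence after 1 h room-temperature detection. Engineered CHO-K1 biosensor cells, 1,000/well, exposed 2 h at 37 C to titrations up to 46 uM final.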

[4] = target: 3',5'-cyclic-AMP phosphodiesterase 4B (Homo sapiens) (UniProt Q07343); test: qHTS Assay for Inhibitors of PDE-IV (AID 607; active = well fitted activation curve with a large enough effect in the main read-out, with a control signal flat, not every such curve was filed as active; also: % of control where 0% means no effect)
Summary of the method: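 Cell-based read-out of cAMP via a modified cyclic nucleotide-gated channel and membrane potential dye (535/590 nm) in HEK293 cells expressing PDE4 endogenously. Compounds tested up to 22.9 uM final; 100 uM RO 20-1724 reference.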

[5] = qHTS Assay for Lipid Storage Modulators (AID 1519; calls by dose curve); conditions: Drosophila S3 cells, BODIPY lipid droplet/cell ratio, laser cytometry, cells loaded with oleic acid
Summary of the method: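 Cells seeded at 5,000 per well were treated with compounds over a concentration series and loaded with oleic acid (400 uM, as added). Lipid droplet fluorescence (488 nm excitation, 500-530 nm channel) was read by laser-scanning cytometry and normalized to 20 uM Triacsin C.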

[6] = target: DNA dC->dU-editing enzyme APOBEC-3G (Homo sapiens) (UniProt Q9HC16); test: qHTS for inhibitors of Vif-A3G interactions: Validation (AID 588379); also: 0% is about no effect
Summary of the method: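 HeLa cells stably expressing Vif and A3G-eYFP, 700 cells/well, incubated overnight at 37 deg C, then exposed to compound overnight at 37 deg C. Inhibition of Vif-mediated degradation read as increased yellow fluorescence (Ex 488/Em 500-530) by laser-scanning cytometry.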

[7] = tested on: Zika virus NS2B-NS3 protease; test: Primary screen GU AMC qHTS for Zika virus inhibitors (AID 1347154);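 also: 0% = no-inhibitor control and -100% = no-enzyme control; nearly all actives have a fitted effect of over 70% in size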
Summary of the method: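 Fluorogenic AMC-substrate cleavage by noncovalent NS2B-NS3 protease complex (25 nM, pH 8.0 Tris buffer with Tween 20) followed for 15 minutes at room temperature (~20% conversion). Percent inhibition from ex340/em450 signal change, fitted by 4-parameter Hill equation.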

[8] = AP1 Signaling Pathway (AID 357; active = well fitted curve in either direction with a large enough effect, not every such curve was filed as active;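 also: ME-180 reporter cells stimulated with EGF at its EC50 level; % is scaled to controls: 0 for no effect and ±100 for the full control effect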); conditions: ME-180 AP-1-bla reporter, EGF-induced, beta-lactamase ratio, 5 h
Summary of the method: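 Read-out was the 460nm/530nm emission ratio (excitation 405nm) after CCF4 loading for 2.5 hours at room temperature. Cells carried an AP-1-driven beta-lactamase reporter, were stimulated with EC50 EGF plus compound for 5 hours, and AC50 values came from titrations.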

[9] = NFAT Signaling Pathway (AID 444; active = well fitted curve in either direction with a large enough effect, not every such curve was filed as active;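 also: carbachol stimulus at about its EC50 of 1 µM final; % is scaled to controls: 0 for no effect and ±100 for the full control effect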); conditions: Jurkat NFAT-bla M1, carbachol, beta-lactamase ratio, 5 h
Summary of the method: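 Read-out: CCF4 FRET ratio (460 nm/530 nm) after 1 h RT dye loading, used for %activity and AC50 from titration series. Cells: Jurkat NFAT-β-lactamase/M1 line, treated with compound plus 1 uM carbachol for 5 h, 37 °C.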

[10] = Stat Signaling Pathway (AID 446; active = well fitted curve in either direction with a large enough effect, not every such curve was filed as active;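 also: ME-180 cervical cancer cells given 40 pM IL-6 alongside compound; SIE-controlled beta-lactamase reporter measured as 460/530 nm FRET emission ratio; % is scaled to controls: 0 for no effect and ±100 for the full control effect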); conditions: ME-180 SIE beta-lactamase reporter, IL-6 stimulated, 5 h; at 17.2 µM (top of the series)
Summary of the method: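 Reporter line: ME-180 cervical carcinoma, SIE-beta-lactamase. Treatment: compound with 40 pM IL-6, 5 hrs, 37 C, in low-serum OPTI-MEM with 10 mM HEPES pH 7.3. Detection: 460/530 nm fluorescence.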

[11] = target: Mitogen-activated protein kinase 10 (Mus musculus) (UniProt Q61831); test: JNK3 AlphaScreen Assay (AID 530; active = well fitted curve in either direction with a large enough effect, not every such curve was filed as active;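 also: kinase came from lysate of stimulated human HepG2 cells; signal reports phosphorylation of biotinylated GST-cJun 1-79 at Ser73 with 10 µM ATP; % is scaled to controls: 0 for no effect and ±100 for the full control effect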)
Summary of the method: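 Room-temperature AlphaScreen kinase assay; pre-activated HepG2 lysate as JNK3 source, biotin-GST-cJun(1-79) substrate, 10 uM ATP, compound 15 min preincubation.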

[12] = target: Guanine nucleotide-binding protein G(i) subunit alpha-1 (Homo sapiens) (UniProt P63096); test: qHTS Assay for Inhibitors of RGS12 GoLoco Motif Activity (Green Fluorophore) (AID 879);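 also: 0% = labeled peptide with Gαi1 and full inhibition = labeled peptide alone without protein; negative values mean loss of peptide binding seen as reduced polarization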
Summary of the method: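 Fluorescence polarization assay: 50 nM Gαi1 with 10 nM FITC-labeled RGS12 GoLoco peptide in 10 mM Tris pH 7.5, 150 mM NaCl, 0.1 mM GDP, 0.05% NP40, 10 min at room temperature with compound.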

[13] = target: Cytochrome P450 2C9 (Homo sapiens) (UniProt P11712); test: qHTS Assay for Inhibitors and Substrates of Cytochrome P450 2C9 (AID 883); also: % is scaled to controls: 0 for no effect and ±100 for the full control effect; nearly all actives have a fitted effect of over 60% in size
Summary of the method: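 Luminescent read-out of deoxyluciferin hydroxylation, normalized to 57uM sulphaphenazole (AC100). Reaction: 10nM enzyme, 100uM Luciferin-H (equal to KM), 25mM KPO4, 10 min compound preincubation, then 60 min with NADPH regeneration, both at 37C.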

[14] = target: Cytochrome P450 3A4 (Homo sapiens) (UniProt P08684); test: qHTS Assay for Activators of Cytochrome P450 3A4 (AID 885); also: nearly all actives have a fitted effect of over 65% in size
Summary of the method: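 Signal was normalized against complete inhibition by 57 uM ketoconazole. The reaction used 20nM CYP3A4 with 25uM Luciferin-PPXE, 10-min compound preincubation and a 60-min NADPH-supported step at RT.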

[15] = target: Cytochrome P450 2D6 (Homo sapiens) (UniProt P10635); test: qHTS Assay for Inhibitors and Substrates of Cytochrome P450 2D6 (AID 891); also: potency is read from the fitted curve at half-maximal effect; nearly all actives have a fitted effect of over 60% in size
Summary of the method: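 Human CYP2D6 (5 nM) with 30 uM Luciferin-ME EGE (at Km) in 100 mM KPO4, compound preincubated 10 min, then NADPH regeneration system for 60 min at room temperature. Luciferin read by luminescence; normalized to 1.43 uM quinidine.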

[16] = target: Cytochrome P450 2C19 (Homo sapiens) (UniProt P33261); test: qHTS Assay for Inhibitors and Substrates of Cytochrome P450 2C19 (AID 899); also: potency is read from the fitted curve at half-maximal effect; nearly all actives have a fitted effect of over 60% in size
Summary of the method: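 Luminescence readout of luciferin formed from 10uM Luciferin-H EGE (KM level) by 5 nM CYP2C19 in 50mM KPO4. 60 min NADPH-driven reaction at 37C after 10 min compound preincubation; data scaled to 57uM ketoconazole inhibition.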

[17] = qHTS Assay for Identification of Small Molecule Agonists for Thrombopoietin (TPO) Signaling Pathway (AID 917); also: % is scaled to controls: 0 for no effect and ±100 for the full control effect
Summary of the method: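 Luminescence from a Glycoprotein IIb promoter–driven luciferase reporter served as read-out in murine Ba/F3 cells carrying the human TPO receptor. Cells, deprived of IL-3 overnight, received compounds with 26 pM TPO and were incubated 24 hrs at 37 C.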

[18] = target: Muscarinic acetylcholine receptor M1 (Rattus norvegicus) (UniProt P08482); test: qHTS Assay for Antagonists of Acetylcholine Muscarinic M1 Receptor: Measurement of IP-One Response (AID 944); also: nearly all actives have a fitted effect of over 75% in size
Summary of the method: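 Steps: plate transfected CHO-M1 cells overnight; add test compound, 10 min; add carbachol (200 nM, EC80) in stimulation buffer with LiCl; incubate 30 min; add labelled IP1 tracer and anti-IP1 antibody in lysis buffer; read HTRF after 10 min.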

[19] = target: Pyruvate kinase (Leishmania mexicana) (UniProt Q27686); test: qHTS Validation Assay for Inhibitors of Leishmania Mexicana Pyruvate Kinase (AID 945);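 also: 0% = DMSO only neutral control wells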
Summary of the method: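 Compounds are tested as eight-point concentration series. Reactions contain 0.2 nM LmPYK E451W, 0.5 mM PEP, 0.1 mM ADP, 7 mM MgCl2 and 50 mM KCl at pH 7.2, run 1 h at room temperature, then read by PKLight luminescence.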

[20] = target: Pyruvate kinase PKM (Homo sapiens) (UniProt P14618); test: qHTS Assay for Activators of Human Muscle Pyruvate Kinase (AID 954; active = well fitted curve in the direction sought with a large enough effect, not every such curve was filed as active;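 also: 0% = uninhibited enzyme and -100% = no enzyme or full thiadiazolimine inhibition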)
Summary of the method: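 Human PKM2 activity is measured as ATP generation, detected by luciferase-coupled luminescence. The enzyme (0.1 nM) acts on 0.5 mM PEP and 0.1 mM ADP for 1 h at ambient temperature; data are normalized to uninhibited and full-inhibition wells.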

[21] = target: alpha-glucosidase (Oryza sativa, rice) (UniProt Q653V4); test: Counterscreen for Glucocerebrosidase Inhibitors: qHTS Assay for Rice alpha-Glucosidase at pH 5.0 (AID 997);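 also: 0% = full activity with enzyme and -100% = basal without enzyme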
Summary of the method: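 Rice alpha-glucosidase (4 nM final) with 400 uM 4-methylumbelliferyl-alpha-D-glucopyranoside in citrate buffer pH 5.0, 20 min at room temperature, stopped at pH 10; fluorescence 365/440 nm, compounds 0.7 nM–77 uM, AC50 from Hill fits.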

[22] = target: Ubiquitin carboxyl-terminal hydrolase 1 (Homo sapiens) (UniProt O94782); test: Inhibitors of USP1/UAF1: Pilot qHTS (AID 504865);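 also: rhodamine fluorescence freed from ubiquitin-rhodamine substrate followed over time; top concentration of the series differs between compounds; % is scaled to controls: 0 for no effect and ±100 for the full control effect; nearly all actives have a fitted effect of over 35% in size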
Summary of the method: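 In 50mM HEPES pH 7.8 containing 0.5mM EDTA, 1mM TCEP, 0.1 mg/ml BSA and 0.01% Tween-20, 1nM USP1/UAF1 is exposed to compound for 15 min, then Ub-Rho (150nM final) is added and fluorescence is read over time.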

[23] = target: Rap guanine nucleotide exchange factor 3 (Homo sapiens) (UniProt O95398); test: Confirmatory qHTS for agonist of cAMP-regulated guanine nucleotide exchange factor 3 (EPAC1) (AID 1645881);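 also: EPAC1 catalysed release of BODIPY-GDP from Rap1B seen as fluorescence loss; 100% = effect of cAMP agonist control; nearly all actives have a fitted effect of over 75% in size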
[24] = target: Rap guanine nucleotide exchange factor 4 (Homo sapiens) (UniProt Q8WZA2); test: Confirmatory qHTS for agonist of cAMP-regulated guanine nucleotide exchange factor 4 (EPAC2) (AID 1645884);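 also: nucleotide exchange releases bodipy-GDP from Rap1 and this lowers its fluorescence; % is scaled to controls: 0 for no effect and ±100 for the full control effect; nearly all actives have a fitted effect of over 65% in size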
[25] = measured here: cell count channel max response
[26] = measured here: lipid channel max response

Cytochrome P450 2C19 (Homo sapiens), sequence (P33261 whole entry, looked up): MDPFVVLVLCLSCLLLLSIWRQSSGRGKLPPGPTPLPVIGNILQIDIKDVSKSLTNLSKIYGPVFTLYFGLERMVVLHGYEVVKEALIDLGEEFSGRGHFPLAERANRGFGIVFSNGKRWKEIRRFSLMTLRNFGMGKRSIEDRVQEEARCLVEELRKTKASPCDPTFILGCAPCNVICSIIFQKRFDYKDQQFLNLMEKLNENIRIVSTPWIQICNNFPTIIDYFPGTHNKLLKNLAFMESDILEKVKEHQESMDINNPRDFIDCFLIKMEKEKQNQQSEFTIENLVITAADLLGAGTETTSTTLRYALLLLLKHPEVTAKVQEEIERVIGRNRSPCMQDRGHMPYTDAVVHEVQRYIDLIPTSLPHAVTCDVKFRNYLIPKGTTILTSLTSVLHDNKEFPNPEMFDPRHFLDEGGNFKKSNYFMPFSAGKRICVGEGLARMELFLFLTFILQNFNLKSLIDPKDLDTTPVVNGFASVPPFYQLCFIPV
3',5'-cyclic-AMP phosphodiesterase 4B (Homo sapiens), sequence (Q07343 whole entry, looked up): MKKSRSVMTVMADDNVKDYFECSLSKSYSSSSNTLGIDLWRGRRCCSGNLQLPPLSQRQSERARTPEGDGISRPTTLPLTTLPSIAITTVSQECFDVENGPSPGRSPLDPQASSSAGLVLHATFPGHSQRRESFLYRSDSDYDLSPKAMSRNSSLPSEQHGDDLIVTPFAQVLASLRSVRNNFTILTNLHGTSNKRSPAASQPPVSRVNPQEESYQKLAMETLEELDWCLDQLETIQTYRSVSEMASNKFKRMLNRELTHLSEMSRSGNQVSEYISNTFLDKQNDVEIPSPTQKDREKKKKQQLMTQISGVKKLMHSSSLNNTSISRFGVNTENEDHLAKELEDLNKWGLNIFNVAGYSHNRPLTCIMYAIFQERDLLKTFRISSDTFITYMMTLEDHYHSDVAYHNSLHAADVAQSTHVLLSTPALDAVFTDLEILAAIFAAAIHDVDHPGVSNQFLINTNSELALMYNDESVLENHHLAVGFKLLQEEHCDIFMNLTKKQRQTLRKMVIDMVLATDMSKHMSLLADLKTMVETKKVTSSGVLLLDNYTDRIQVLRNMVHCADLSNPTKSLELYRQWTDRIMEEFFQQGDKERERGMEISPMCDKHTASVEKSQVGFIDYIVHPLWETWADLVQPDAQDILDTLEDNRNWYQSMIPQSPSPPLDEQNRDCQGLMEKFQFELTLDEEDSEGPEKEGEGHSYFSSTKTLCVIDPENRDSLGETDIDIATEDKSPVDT
Cytochrome P450 2D6 (Homo sapiens), sequence (P10635 whole entry, looked up): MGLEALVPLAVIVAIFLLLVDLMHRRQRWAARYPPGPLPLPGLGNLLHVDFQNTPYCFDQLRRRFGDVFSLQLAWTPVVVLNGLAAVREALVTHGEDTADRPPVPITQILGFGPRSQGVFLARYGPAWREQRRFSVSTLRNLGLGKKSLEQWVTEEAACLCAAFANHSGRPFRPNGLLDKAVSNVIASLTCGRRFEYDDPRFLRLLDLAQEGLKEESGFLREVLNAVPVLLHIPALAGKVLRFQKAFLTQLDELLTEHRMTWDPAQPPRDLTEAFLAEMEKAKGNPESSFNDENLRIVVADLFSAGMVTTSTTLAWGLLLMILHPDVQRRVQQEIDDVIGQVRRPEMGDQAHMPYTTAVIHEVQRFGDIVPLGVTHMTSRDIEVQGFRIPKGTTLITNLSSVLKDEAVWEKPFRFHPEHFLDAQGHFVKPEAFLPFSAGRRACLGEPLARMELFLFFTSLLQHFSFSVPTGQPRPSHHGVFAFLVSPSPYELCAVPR
Glucocorticoid receptor (Homo sapiens), sequence (P04150 whole entry, looked up, the tested form may be a part): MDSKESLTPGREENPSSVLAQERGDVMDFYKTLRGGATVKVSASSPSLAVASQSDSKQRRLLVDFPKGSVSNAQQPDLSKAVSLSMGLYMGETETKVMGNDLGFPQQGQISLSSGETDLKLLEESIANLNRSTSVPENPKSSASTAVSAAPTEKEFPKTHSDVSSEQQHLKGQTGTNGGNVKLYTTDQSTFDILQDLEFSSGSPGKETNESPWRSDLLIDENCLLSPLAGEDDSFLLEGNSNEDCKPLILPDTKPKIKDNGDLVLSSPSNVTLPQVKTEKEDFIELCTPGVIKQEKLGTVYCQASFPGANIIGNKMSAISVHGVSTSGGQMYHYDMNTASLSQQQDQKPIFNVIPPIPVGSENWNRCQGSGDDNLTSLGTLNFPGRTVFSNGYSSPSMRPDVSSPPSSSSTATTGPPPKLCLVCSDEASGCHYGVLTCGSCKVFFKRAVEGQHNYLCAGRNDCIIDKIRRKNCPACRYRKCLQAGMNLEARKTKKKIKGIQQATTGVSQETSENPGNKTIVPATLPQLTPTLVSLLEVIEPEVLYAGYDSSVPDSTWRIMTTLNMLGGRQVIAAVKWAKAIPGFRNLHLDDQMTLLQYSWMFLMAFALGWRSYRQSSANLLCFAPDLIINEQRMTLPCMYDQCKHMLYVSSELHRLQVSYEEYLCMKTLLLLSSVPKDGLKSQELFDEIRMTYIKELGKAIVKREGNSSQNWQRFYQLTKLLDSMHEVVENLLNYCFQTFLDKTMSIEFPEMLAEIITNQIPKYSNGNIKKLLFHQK
Cytochrome P450 1A2 (Homo sapiens), sequence (P05177 whole entry, looked up): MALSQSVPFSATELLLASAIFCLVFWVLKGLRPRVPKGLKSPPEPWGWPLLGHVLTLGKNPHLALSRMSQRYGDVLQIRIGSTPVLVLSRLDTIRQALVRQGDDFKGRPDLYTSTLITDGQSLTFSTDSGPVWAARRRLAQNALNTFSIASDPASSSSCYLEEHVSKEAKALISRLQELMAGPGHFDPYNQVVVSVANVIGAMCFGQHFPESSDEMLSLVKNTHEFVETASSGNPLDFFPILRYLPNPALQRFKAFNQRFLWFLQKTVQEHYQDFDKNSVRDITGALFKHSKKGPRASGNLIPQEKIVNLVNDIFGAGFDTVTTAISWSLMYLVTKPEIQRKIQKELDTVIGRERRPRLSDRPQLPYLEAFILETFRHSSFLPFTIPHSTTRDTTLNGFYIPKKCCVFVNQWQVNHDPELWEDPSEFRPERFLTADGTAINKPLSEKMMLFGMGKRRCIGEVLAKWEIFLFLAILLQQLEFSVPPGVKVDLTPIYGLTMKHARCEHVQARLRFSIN
Cytochrome P450 2C9 (Homo sapiens), sequence (P11712 whole entry, looked up): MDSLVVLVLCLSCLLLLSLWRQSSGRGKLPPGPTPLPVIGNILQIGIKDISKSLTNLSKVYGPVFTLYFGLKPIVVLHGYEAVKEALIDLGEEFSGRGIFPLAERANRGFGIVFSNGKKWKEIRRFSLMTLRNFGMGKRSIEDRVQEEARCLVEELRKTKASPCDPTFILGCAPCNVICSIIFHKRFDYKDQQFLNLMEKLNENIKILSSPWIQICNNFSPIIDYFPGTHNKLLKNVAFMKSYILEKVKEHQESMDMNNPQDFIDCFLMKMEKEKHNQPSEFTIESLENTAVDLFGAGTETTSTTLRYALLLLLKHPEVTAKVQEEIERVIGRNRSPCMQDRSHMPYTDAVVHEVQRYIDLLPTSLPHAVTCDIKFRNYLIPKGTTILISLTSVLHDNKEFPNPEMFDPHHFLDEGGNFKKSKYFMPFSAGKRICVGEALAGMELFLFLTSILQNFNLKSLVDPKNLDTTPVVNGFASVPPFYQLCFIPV
DNA dC->dU-editing enzyme APOBEC-3G (Homo sapiens), sequence (Q9HC16 whole entry, looked up): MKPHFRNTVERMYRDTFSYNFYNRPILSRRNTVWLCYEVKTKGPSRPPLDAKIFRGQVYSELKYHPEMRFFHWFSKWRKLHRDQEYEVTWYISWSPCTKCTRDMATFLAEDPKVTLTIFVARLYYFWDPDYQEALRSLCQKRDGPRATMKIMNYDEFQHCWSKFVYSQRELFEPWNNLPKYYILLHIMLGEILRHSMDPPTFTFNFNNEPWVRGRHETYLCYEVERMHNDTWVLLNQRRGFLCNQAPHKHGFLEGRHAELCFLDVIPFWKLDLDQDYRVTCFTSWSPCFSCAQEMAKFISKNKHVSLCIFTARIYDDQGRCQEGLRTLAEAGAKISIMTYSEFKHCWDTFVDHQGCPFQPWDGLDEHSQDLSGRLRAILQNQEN
Rap guanine nucleotide exchange factor 4 (Homo sapiens), sequence (Q8WZA2 whole entry, looked up): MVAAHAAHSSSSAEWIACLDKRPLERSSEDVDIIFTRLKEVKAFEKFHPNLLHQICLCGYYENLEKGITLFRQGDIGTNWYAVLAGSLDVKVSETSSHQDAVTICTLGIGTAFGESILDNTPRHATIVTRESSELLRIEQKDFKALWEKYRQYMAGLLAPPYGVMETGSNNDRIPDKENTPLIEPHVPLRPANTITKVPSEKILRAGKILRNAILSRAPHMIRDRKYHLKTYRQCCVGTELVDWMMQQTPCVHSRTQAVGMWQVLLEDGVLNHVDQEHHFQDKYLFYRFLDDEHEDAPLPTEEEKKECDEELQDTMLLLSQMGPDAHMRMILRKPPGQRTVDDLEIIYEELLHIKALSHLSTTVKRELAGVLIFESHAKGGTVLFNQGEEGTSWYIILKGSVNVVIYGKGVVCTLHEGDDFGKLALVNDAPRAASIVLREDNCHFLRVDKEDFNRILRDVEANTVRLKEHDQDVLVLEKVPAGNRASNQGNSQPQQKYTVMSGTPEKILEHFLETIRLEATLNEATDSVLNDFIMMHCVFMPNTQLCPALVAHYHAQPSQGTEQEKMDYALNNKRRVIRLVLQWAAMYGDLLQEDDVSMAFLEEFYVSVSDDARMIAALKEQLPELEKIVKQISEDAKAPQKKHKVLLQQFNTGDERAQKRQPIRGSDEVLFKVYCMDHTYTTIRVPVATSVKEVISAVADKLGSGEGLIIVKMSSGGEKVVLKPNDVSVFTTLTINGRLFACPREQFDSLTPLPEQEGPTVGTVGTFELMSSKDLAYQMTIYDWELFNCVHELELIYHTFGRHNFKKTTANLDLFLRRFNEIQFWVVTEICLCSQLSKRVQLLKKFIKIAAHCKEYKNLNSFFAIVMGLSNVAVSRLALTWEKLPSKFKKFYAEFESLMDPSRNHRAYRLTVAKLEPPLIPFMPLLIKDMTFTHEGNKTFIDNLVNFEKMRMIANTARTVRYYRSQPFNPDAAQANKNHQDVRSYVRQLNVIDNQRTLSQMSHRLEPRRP

N#C/C(=C\c1ccc(O)c(O)c1)C(N)=O
26.3%: max response [5, 25]
9.4%: max response [5, 26]
inactive: Potency [2] > 46 µM | Potency [3] > 46 µM | Potency [4] | activity change, negative = inhibition ([5]; at 57.5 µM (top of the series)) -11.6% | Potency [6] | Potency [7]
active: Potency [1] 39.8 µM

COc1ccccc1N1CCN(C[C@@H](O)COc2cccc3ccccc23)CC1
-0.579%: max response [5, 26]
inactive: activity change, negative = inhibition ([8]; at 17.2 µM (top of the series)) 4.94% | activity change, negative = inhibition ([8]; at 38 µM (top of the series)) 2.88% | activity change, negative = inhibition ([9]; at 17.2 µM (top of the series)) -8.94% | activity change, negative = inhibition ([9]; at 38 µM (top of the series)) -1.67% | activity, negative = inhibition [10] -4.93% | Potency [2] > 46 µM and > 20.6 µM | Potency [3] > 46 µM and > 20.6 µM | Potency [11] | Potency [4] | outcome [12] | Potency [13] | Potency [14] | Potency [17] | Potency [18] | Potency [19] | outcome [20] | outcome [21] | activity change, negative = inhibition ([5]; at 25.7 µM (top of the series)) -0.494% | Potency [22] | Potency [6] | Potency [7] | outcome [23] | outcome [24]
active: Potency [1] 20 µM and 31.6 µM | Potency [15] 794 nM and 316 nM and 126 nM | Potency [16] 6.31 µM and 7.94 µM and 1.58 µM
-0.0145%: max response [5, 25]
